The values below come from PubChem BioAssay AID488969 (Vanderbilt High Throughput Screening Facility, 2010).

In all, about 110,000 compounds were measured (“z-score”: median about -0.1, highest 2% from about 2 on). The sample holds the highest values, similar compounds and a random draw of the others, so the mix is not that of the screen. Calls of active or inactive are those of the source.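 The calls were made as follows: active = z-score in the third read window above 3 or below -3; inactive = the rest.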

The test deals with Metabotropic glutamate receptor 8 (Rattus norvegicus) (UniProt P70579). Nature of the test: rat mGluR8 modulators via GIRK flux, primary screen, cell-based, thallium flux, HTS (AID 488969). Conditions: HEK293 rat mGluR8, GIRK (G protein-gated inwardly rectifying potassium channel) thallium flux, FluoZin2; at 10 µM; stronger effect = higher value; submaximal glutamate (EC20) added with thallium.
Metabotropic glutamate receptor 8 (Rattus norvegicus), sequence (P70579 whole entry, looked up): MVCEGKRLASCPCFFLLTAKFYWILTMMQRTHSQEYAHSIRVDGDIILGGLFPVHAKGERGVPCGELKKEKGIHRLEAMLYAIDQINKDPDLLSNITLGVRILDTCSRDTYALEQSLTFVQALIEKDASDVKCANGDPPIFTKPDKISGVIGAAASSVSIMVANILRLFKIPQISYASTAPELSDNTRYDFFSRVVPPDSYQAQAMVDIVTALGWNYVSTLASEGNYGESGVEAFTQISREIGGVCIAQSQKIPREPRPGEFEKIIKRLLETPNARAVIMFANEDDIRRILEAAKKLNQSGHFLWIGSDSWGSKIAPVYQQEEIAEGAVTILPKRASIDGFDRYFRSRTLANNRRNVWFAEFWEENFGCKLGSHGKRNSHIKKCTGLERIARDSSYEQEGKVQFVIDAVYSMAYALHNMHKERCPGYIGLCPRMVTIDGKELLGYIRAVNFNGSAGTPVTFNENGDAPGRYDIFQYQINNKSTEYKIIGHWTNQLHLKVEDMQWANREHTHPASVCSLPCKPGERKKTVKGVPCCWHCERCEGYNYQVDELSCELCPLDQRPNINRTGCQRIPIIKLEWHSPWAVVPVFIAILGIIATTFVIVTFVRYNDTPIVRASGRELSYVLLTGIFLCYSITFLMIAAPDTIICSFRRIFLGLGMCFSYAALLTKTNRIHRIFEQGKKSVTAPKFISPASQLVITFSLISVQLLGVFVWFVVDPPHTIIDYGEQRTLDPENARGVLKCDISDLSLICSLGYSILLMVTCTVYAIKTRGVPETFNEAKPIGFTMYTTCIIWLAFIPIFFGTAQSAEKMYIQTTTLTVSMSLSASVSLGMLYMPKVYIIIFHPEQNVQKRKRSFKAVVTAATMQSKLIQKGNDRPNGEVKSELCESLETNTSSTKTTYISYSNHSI
For the compound `CCCC(=O)NC1C2CC3CC(C2)CC1C3` (stereo not drawn), the z-score is 0.313.
Then `CC(CN(C)Cc1ccccc1)OC(=O)c1ccccc1F` (stereo not drawn), with 0.00558; and `Cc1cccc(C)c1Nc1c(-c2ccsc2)nc2ncccn12`, with -0.464.
For the compound `CCn1c(=O)n(CC)c2cc([N+](=O)[O-])ccc21`, the z-score amounted to -0.0668.
In turn, `CCOC(=O)c1nn(-c2ccc(OCC)cc2)c(C)c1C(C)=O` returned a z-score of 0.0801.
Then `Cc1ccc(C(C)(C)C)c(OCCCCN2CCCC2)c1`, with 0.658; and `Cc1cc(Cl)ccc1N=C1N=C(N)c2ccccc21`, with -1.75.
Then `COc1ccc(/C=N/NC(=S)Nc2ccccc2)cc1COc1ccc(F)cc1F`, with -0.047.
Then `Cc1ccc(NC(=S)c2nc3ccccc3[nH]2)cc1`, with -1.02.
`CCC1CCCCN1CCn1c(=S)[nH]c2cc(OC)c(OC)cc2c1=O` (stereo not drawn) had a z-score of 2.07.
Then `O=C(Nc1nnc(N2CCCCCC2)s1)c1cc(-c2ccc(Br)cc2)on1`, with -0.0797.
`NC(=O)N1CCN(C(=O)c2ccco2)CC1` showed a z-score of 0.536.
On to `O=C(NC(=S)Nc1ccccc1N1CCCC1)c1ccc([N+](=O)[O-])cc1`, for which the z-score is 14.4 (active).
The value for `O=C(Nc1cc(Cl)cc(Cl)c1)C1CCC(=O)N1Cc1ccccc1Cl` (stereo not drawn) was -0.359; that for `CCOC(=O)N1CCN(c2cc(=O)n(C3CCCCC3)c(=O)[nH]2)CC1` was 0.0254.
As for `Cc1[nH]n(-c2ccccc2)c(=O)c1C=Nc1cccc2cccnc12`, the z-score amounted to 0.652.
The value for `Cn1cccc1Cc1nnc(SCC(=O)N2CCCCCC2)n1-c1ccc(F)cc1` was 2.24.
The value for `N/C(=N\OC(=O)CSc1ccccc1)c1cccc([N+](=O)[O-])c1` was -0.477; that for `O=C(NC1CCCC1)C(c1ccccc1)N(C(=O)c1ccno1)c1ccccc1` (stereo not drawn) was 0.315.
Then `CS(=O)(=O)N(Cc1ccccc1)c1ccc(C(=O)NC2CCCCC2O)cc1` (stereo not drawn), with 0.252.
`Cn1c(C(=O)NCc2ccccn2)cc2c(=O)n(C)c3ccccc3c21` displayed a z-score of 0.138.
Consider `CCOC(=O)c1cn2nc(-c3ccc(OCC)cc3)cc2nc1C1CCN(C(=O)OC(C)(C)C)CC1`, for which the z-score came to -0.13.
Then `O=C(Nc1ccccc1)N1CCCc2ccccc21`, with -0.0768.
Then `Cc1ccc2nc(NC(=O)CSc3nc4ccccc4o3)sc2c1`, with 0.182; and `CCC(=O)N1CCN(c2ccccc2NC(=O)COc2cccc(C)c2)CC1`, with 13 (active).
Then `COc1cccc(C(=O)/C=C/c2ccc(SC)cc2)c1`, with 0.0506.
For `Cc1ccc(-c2cnc(NC(=O)CCC(=O)N3CCCCC3)n2C)cc1`, the z-score was 4.3 (active).
Then `COc1ccc(N2C(=O)/C(=C/c3cccs3)NC2=S)cc1`, with 1.07; and `O=C(NCC1CCCO1)c1sc2ccccc2c1Cl` (stereo not drawn), with -0.467; and `Cc1ccc(C)c(OCCCC(=O)Nc2nccs2)c1`, with -0.0356.
The value for `Cc1nc(NC2=NCN(CC3CCCO3)CN2)nc2ccccc12` (stereo not drawn) was 0.234; that for `CCN=c1scc(-c2cccs2)n1/N=C/c1cc(OC)ccc1O` was 2.02; that for `CCCCn1c(NC(=S)Nc2ccccc2)nc2ccccc21` was 2.55.
The value for `CCOC(=O)Nc1cc(C)ccc1OC` was 0.0736; that for `CCCCN(CCCC)S(=O)(=O)c1ccc(C(=O)Nc2nnc(COC)o2)cc1` was 1.03; that for `C/C(=N\NC(=O)COc1ccccc1F)c1cc2ccccc2o1` was -0.0133.
`CC(/C=N/NC(=O)c1cc(-c2ccccc2)nc2ccccc12)=C\c1ccco1` returned a z-score of -0.0414.
The value for `CCC(c1nnnn1Cc1ccc(OC)cc1)N(CCCO)Cc1cc2cc3c(cc2[nH]c1=O)OCO3` (stereo not drawn) was 5.57 (active); that for `O=C(CCS(=O)(=O)Cc1ccccc1)N1CCc2ccccc2C1` was -0.136; that for `CCOc1ccc(Nc2ncnc(N)n2)cc1` was 4.23 (active).
Then `CCOc1ccc(-c2nc(-c3ccc(OC)cc3)no2)cc1OCC`, with 2.87; and `OCc1nc2ccccc2n1C/C=C/c1ccccc1`, with 0.00864; and `c1ccc(-c2noc(CSc3nnnn3C3CCCCC3)n2)cc1`, with -0.0529.
As to `COc1cc(N)ccc1NC(=O)c1cccs1`, the z-score was -0.15.
The value for `COc1ccc(C2c3c(ncn(Cc4ccco4)c3=N)Oc3ccc4ccccc4c32)cc1` (stereo not drawn) was -0.169.
The compound `Cc1ccc(OCCn2c(=O)sc3ccccc32)cc1` returned a z-score of -0.193.
The value for `COc1cc(NC(=O)c2ccc(C)cc2)c(OC)cc1NC(=O)CN1CCCCC1` was 2.37.
The value for `COC(=O)c1c(NC(=S)Nc2ccccc2Cl)sc(C)c1C` was 0.827.
The value for `Cc1nnc(SCC(=O)N2CC(=O)Nc3ccccc32)n1Cc1ccccc1` was -0.151.
The compound `Cc1ccc(C(=O)N2CCN(c3ccc([N+](=O)[O-])c(N4CCOCC4)c3)CC2)cc1` registered a z-score of -0.394.
Then `CCCCCc1nnc(NC(=O)Cc2cccs2)s1`, with 12.3 (active); and `C/C(N)=C(/C#N)C(=O)CSc1nnc(COc2ccccc2Cl)o1`, with 0.832.
Then `COc1cc(N2C(=O)c3ccccc3C2=O)c(Cl)cc1C(=O)OCC(=O)NCc1ccco1`, with 0.165; and `CCOc1ccccc1C1CC(c2ccc(F)cc2)Nc2nc(N)nn21` (stereo not drawn), with -0.0345.
`CCOC(=O)c1cnc(SCC(=O)Nc2cc(OC)cc(OC)c2)nc1N` gave a z-score of 0.341.
The value for `Cc1cc(C)nc(N2CCCC(C(=O)NCCc3ccccc3F)C2)n1` (stereo not drawn) was -0.306; that for `CC(C)CNC(=S)NNC(=O)c1ccc(OC(F)F)cc1` was -0.0885; that for `Cc1ccc(-c2n[nH]c(=S)n2/N=C/c2ccc(C)s2)cc1` was 2.29.
The value for `CCNc1nc(NCC)n2c(SC(C(=O)Nc3cc(C)ccc3OC)c3ccccc3)nnc2n1` (stereo not drawn) was -0.463; that for `CC(C/C=N/NC(=O)COc1cc(Cl)ccc1Cl)c1ccccc1` (stereo not drawn) was -0.0205; that for `CCC(C)NC(=O)CSc1nc2c(sc(=S)n2Cc2ccco2)c(=O)n1-c1ccccc1` (stereo not drawn) was 0.437.
The value for `Cc1ccc(OCCN2CCN(CC(O)Cn3c4ccccc4c4ccccc43)CC2)cc1` (stereo not drawn) was 0.113; that for `Fc1ccc(NC(=S)N/N=C/c2cccc(Br)c2)c(F)c1` was 3.61 (active).
Turning to `O=C(O)/C=C\C(=O)Nc1ccccc1F`, the z-score was 0.0594.
Take `O=C(NC(=S)Nn1cnc2c(cnn2-c2ccccc2)c1=O)c1ccccc1`: the z-score was -0.101.
The value for `CC(C)c1nc(=S)c2ccccc2[nH]1` was 13.7 (active).
The value for `Cc1csc(NC(=O)CSc2nc3ccccc3s2)n1` was -0.293.
Then `COC(=O)c1ccc(Oc2nc3c(c(=O)n(C)c(=O)n3C)n2CCC(C)C)cc1`, with 1.63.
`Cc1ccc(-n2nnnc2SCC(=O)c2ccc3c(c2)NC(=O)CO3)c(C)c1` showed a z-score of -0.0959.
Then `CCCCn1c(C(C)O)nc2ccccc21` (stereo not drawn), with -0.321; and `COc1cccc(NC(=O)CSc2nc(N)cc(N)n2)c1`, with 3.37 (active); and `COC(=O)C(O)(CC(=O)Nc1ccc(OC(F)(F)F)cc1)C(F)(F)F` (stereo not drawn), with -0.408.
Then `CC1=C(C(N)=O)C(c2cccnc2)n2nc(-c3cccc(Cl)c3)nc2N1` (stereo not drawn), with 0.192; and `O=C(Cc1cccs1)Nc1nnc(Cc2ccccc2)s1`, with -0.0843.
The value for `COc1ccc(NC(=O)CSc2nc3ccccc3c(=O)n2Cc2cccs2)c(OC)c1` was 0.00897; that for `Cc1ccc(-n2nnnc2-c2nc3ccccc3s2)cc1` was 6.16 (active).
Turning to `CCCCNC(=O)CSc1nc2ccc(N3CCOCC3)cc2c(=O)n1CCc1ccccc1`, the z-score was 1.19.
Then `Cc1ccc(OCC(=O)N/N=C\c2ccncc2)c(C)c1`, with 1.4.
The value for `Cc1ccc(C)c(OCC(=O)N/N=C/c2c(C)nn(-c3ccccc3)c2Cl)c1C` was -0.185.
Then `O=C(CC(=O)c1ccccc1O)c1ccc(F)cc1`, with 7.61 (active).
For the compound `O=C(NC(=S)N1CCc2ccccc21)c1ccccc1Br`, the z-score was 11.2 (active).
The value for `O=C(NCc1ccc(Cl)cc1Cl)C(=O)N1CCCCC1` was 0.112; that for `CCCCNC(=O)c1ccc(N2CCC3(CC2)OCCO3)c([N+](=O)[O-])c1` was -0.757.
The value for `CCOC(=O)c1cnc(SC)nc1N` was -0.0813; that for `COc1ccc(C(=O)C(OC(=O)c2ccccc2Cl)c2ccccc2)cc1` (stereo not drawn) was -0.172; that for `O=C(NC(=S)NC1CC1)c1cccnc1` was 0.798.
Then `CC(=O)Nc1ccccc1C(=O)N1CCc2ccccc21`, with 1.03; and `Cc1ccc(NC(=O)CN(C)C(=O)CCOc2ccccc2C)cc1`, with 1.66.
In the case of `O=C1/C(=C\c2ccc(-c3ccccc3Cl)o2)SC(=S)N1CC1CCCO1` (stereo not drawn), the z-score was 0.755.
Then `COc1ccc(C2c3c(ccc4ccccc34)Oc3ncn4nc(Cc5ccc(OC)c(OC)c5)nc4c32)cc1` (stereo not drawn), with -0.169.
`O=C(Nc1ccccc1)c1ccc(S(=O)(=O)NCc2ccco2)cc1`: the z-score was -0.18.
Then `COc1ccc(OCC(=O)N2CCN(c3nnc(-c4ccccc4)c4ccccc34)CC2)cc1`, with 0.267; and `Cc1cccc(N(C(=O)c2csnn2)C(C(=O)NC(C)(C)C)c2ccncc2)c1` (stereo not drawn), with -0.134; and `Cc1ccsc1/C=N/NC(=O)C1CC(=O)N(c2ccccc2)C1` (stereo not drawn), with 0.243.
Then `Cc1ccc(S(=O)(=O)c2c(C)cc(C)nc2Cl)c(C)c1`, with 4.41 (active); and `O=C(Cc1ccc([N+](=O)[O-])cc1)Nc1nnc(C2CC2)s1`, with 1.17; and `O=C(NC(=S)N1CCN(c2ccc(Cl)cc2[N+](=O)[O-])CC1)c1cccs1`, with 9.46 (active).
The value for `O=C(CN1C(=O)COc2ccccc21)NCCCN1CCc2ccccc2C1` was 0.383; that for `O=C(NCc1cccs1)c1cc2c(s1)-c1ccccc1OC2` was -0.399; that for `O=C(COc1ccccc1)NNC(=S)NC(=O)c1ccc(Cl)cc1Cl` was 5.19 (active).
Take `COc1cccc(C2C=C(Nc3ccccc3)C(=O)N2c2ccccc2)c1` (stereo not drawn): the z-score is -0.22.
The value for `CC(=O)Nc1cccc(C(=O)/C=C/c2ccc(/C=C/C(=O)c3cccc(NC(C)=O)c3)cc2)c1` was 0.033; that for `COc1ccc(NC2=Nc3cccc4cccc2c34)cc1` was -0.54; that for `Cc1ccsc1/C=C1/SC(N2CC(C)OC(C)C2)=NC1=O` (stereo not drawn) was -0.238.
`CC(NC(=O)COc1ccccc1)C1COc2ccccc2O1` (stereo not drawn) displayed a z-score of -0.67.
Then `Cc1ccc(C(=O)N[C@H](C(=O)OCC(=O)NC2CCS(=O)(=O)C2)C(C)C)cc1` (stereo partly drawn), with -0.0806.
On to `C=CCC(NCc1ccccc1)c1ccc(C)o1` (stereo not drawn), for which the z-score is 0.143.
`CCOC(=O)c1cnc(-n2nc(C)cc2C)nc1Nc1ccccc1OC` gave a z-score of 0.0785.
